In ChEMBL document CHEMBL3433997, “St. Jude Leishmania screening dataset” (2016) one finds inhibition data, which are given here for 35 compounds.

Structures are written as SMILES.

What all share (type): functional
In test [1] the target is Solute carrier family 2, facilitated glucose transporter member 1 (Homo sapiens) (UniProt P11166). Briefly: ST_JUDE_LEISH: Cytotoxicity at 2uM final concentration against transgenic Leishmania Mexicana promastigotes LmGLUT1 that are glucose transport deficient and complemented with the human glucose transporter GLUT1. Activity is measured by DNA content using SYBR green in vitro.
Sequence of Solute carrier family 2, facilitated glucose transporter member 1 (Homo sapiens) (P11166 whole entry): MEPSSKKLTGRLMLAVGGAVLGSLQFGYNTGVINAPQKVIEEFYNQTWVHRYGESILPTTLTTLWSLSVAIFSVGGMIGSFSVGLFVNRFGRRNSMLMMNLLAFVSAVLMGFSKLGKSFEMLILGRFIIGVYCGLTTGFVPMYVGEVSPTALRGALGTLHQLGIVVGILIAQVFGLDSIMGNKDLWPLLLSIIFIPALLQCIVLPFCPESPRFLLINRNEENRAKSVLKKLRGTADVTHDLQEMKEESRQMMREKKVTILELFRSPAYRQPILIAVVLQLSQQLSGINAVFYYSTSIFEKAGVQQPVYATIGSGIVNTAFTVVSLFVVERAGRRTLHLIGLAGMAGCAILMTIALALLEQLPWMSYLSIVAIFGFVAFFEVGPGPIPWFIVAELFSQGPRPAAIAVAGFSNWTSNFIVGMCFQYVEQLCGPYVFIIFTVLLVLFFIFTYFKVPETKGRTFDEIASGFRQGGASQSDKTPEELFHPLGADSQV

The target in test [2] is Hexose transporter 1 (Plasmodium falciparum) (UniProt O97467). Briefly: ST_JUDE_LEISH: Cytotoxicity at 2uM final concentration against transgenic Leishmania Mexicana promastigotes LmPfHT that are glucose transport deficient and complemented with the Plasmodium falciparum hexose transporter. Activity is measured by DNA content using SYBR green in vitro.
In test [3] the target is Glucose transporter (Leishmania mexicana) (UniProt O61059). Put plainly: ST_JUDE_LEISH: Cytotoxicity at 2uM final concentration against transgenic Leishmania Mexicana promastigotes LmGT2 that are glucose transport deficient and complemented with the L. Mexicana glucose transporter 2. Activity is measured by DNA content using SYBR green in vitro.

In general, inhibition refers to the relative decrease from the control value, in per cent. Regarding `O=C(Nc1cccc(CN2CCCN(Cc3cccnc3)CC2)c1)c1ccc(Cl)c(Cl)c1`, the inhibition turned out to be 5.01% in test [1], 4.16% in test [2] and 5.38% in test [3].

In the case of `O=C(C=Cc1cccs1)Nc1ccc(-c2nc3ccccc3[nH]2)cc1`, the inhibition in test [1] was 1.65%; in test [2] it was 0.72%; in test [3], 3.04%.

As to `CC1(C)NC(N)=NC(=N)N1OCCCc1cccc(C(F)(F)F)c1`, the inhibition in test [1] was -0.43%; in test [2], -0.35%; in test [3], 1.25%.

Take `Cc1cccc(-c2nn(-c3ccccc3)c3[nH]c(=O)c(CNC4CCCC4)cc23)c1`: the values for the inhibition in test [1], in test [2] and in test [3] were 2.26%, 2.39% and -0.29%, respectively.

Regarding `O=C(N[C@@H](Cc1ccccc1)C(=O)NC1CCCCC1)c1ccc(O)c(-c2cccc(C(F)(F)F)c2)c1`, the inhibition came to 3.98% in test [1], 5.95% in test [2] and 5.39% in test [3].

Turning to `Cc1nc(-c2ccc(-c3ccc(C(=O)Nc4ccc(I)c(OCCN5CCCC5)c4)cc3)c(C)c2)no1`, the inhibition in test [1] is 3.85%; in test [2], 3.48%; in test [3] it was 1.38%.

`O=C(NCC1CCC(C(=O)NCCN2CCCCC2)CC1)c1ccc(O)c(-c2ccc(Cl)c(Cl)c2)c1` (stereo not given): the inhibition in test [1] is -0.83%; in test [2] it was 0.49%; in test [3], 0.18%.

Regarding `Cc1ccc2[nH]c(/C=C/c3cccc4cc[nH]c34)nc2c1`, the values for the inhibition in test [1], in test [2] and in test [3] were 4.9%, 4.05% and 0.48%, respectively.

As to `CCC(C(C)C)n1ccc2c3c(N)nc(N)nc3ccc21` (stereo not given), the results for the inhibition in test [1], in test [2] and in test [3] were 81.6%, 84.6% and 66.6%, respectively.

Consider `O=C(Cc1ccc(-c2ccccc2)cc1)N[C@H]1CCN(Cc2ccc(OCCCN3CCCCC3)cc2)C1`, for which the inhibition in test [1] is 18.6%; in test [2] it was 17.2%; in test [3], 8.12%.

Regarding `CCS(=O)(=O)Nc1ccc2[nH]cc(C3CCN(CCC4CCN(C(=O)/C=C/c5ccc(Cl)c(Cl)c5)CC4)CC3)c2c1`, the inhibition stood at 2.73% in test [1], 4.42% in test [2] and 1.91% in test [3].

Consider `CCCCCCNC(=O)C1Cc2c([nH]c3cc(Cl)ccc23)C2(CCN(Cc3ccccc3)CC2)N1` (stereo not given), for which the values for the inhibition in test [1], in test [2] and in test [3] were 7.27%, 5.97% and 5.18%, respectively.

For the compound `COc1ccc(Nc2ncc3c(-c4ccc(NC(=O)c5cccc(C(F)(F)F)c5)cc4)c[nH]c3n2)cc1OC`, the inhibition in test [1] is 0.57%; in test [2] it was -0.05%; in test [3], -0.51%.

Take `CCCCCCC1(C)N=C(N)N=C(N)C1c1ccc(Cl)c(Cl)c1` (stereo not given): the values for the inhibition in test [1], in test [2] and in test [3] were 1.71%, 1.39% and 0.06%, respectively.

For `O=C(/C=C/c1ccccc1Cl)Nc1ccc(Br)c(OCCN2CCC(O)(c3ccccc3)CC2)c1`, the values for the inhibition in test [1], in test [2] and in test [3] were 2.66%, 0.95% and -0.34%, respectively.

Turning to `O=C(Nc1ccc(Br)cc1)Nc1ccc(Cn2ncc(N3CCCNCC3)c(Cl)c2=O)cc1`, the inhibition in test [1] is -2.08%; in test [2], 0.01%; in test [3] it was 2.81%.

For the compound `O=C(C=CC(=O)N1CCCCC1)NCc1ccccc1`, the inhibition in test [1] stood at 2.97%; in test [2], 3.29%; in test [3], 2%.

Regarding `Nc1cccc(CNCc2ccc(-c3ccc(-c4nc5ccccc5[nH]4)s3)cc2)c1`, the inhibition was 2.71% in test [1], -0.53% in test [2] and 2.48% in test [3].

On to `CCN(CC)CCNC(=O)c1ccc(NC(=O)c2cn(-c3ccccc3)nc2-c2cccs2)cc1`, for which the inhibition in test [1] stood at 5.46%; in test [2], 4.01%; in test [3], 6.19%.

Consider `CCCCc1cc(NCC)nc(Nc2ccc(F)cc2)n1`, for which the figures for the inhibition in test [1], in test [2] and in test [3] were 18.4%, 10.4% and 4.95%, respectively.

Regarding `CC[C@H](C)CNC(=O)c1cccc(-c2cccc(CN3CCC(N4CCCC4)CC3)c2)n1`, the inhibition in test [1] was -2.59%; in test [2], -0.05%; in test [3], -0.2%.

Regarding `O=C(NCC1CCC(C(=O)NC2CCCc3ccccc32)CC1)c1ccc(O)c(-c2ccc(Cl)c(Cl)c2)c1` (stereo not given), the inhibition in test [1] is 3.42%; in test [2] it was 2.81%; in test [3], 4.27%.

As to `O=C(NC1CCCCC1)N(Cc1ccc(-c2cccc(CNC3CCCC3)c2)cc1)C1CCN(Cc2ccccc2)CC1`, the values for the inhibition in test [1], in test [2] and in test [3] were 6.18%, 7.64% and 5.72%, respectively.

`Fc1cccc(COc2ccc(Nc3ncnc4ccc(C#C[C@H]5CCCN5)cc34)cc2Cl)c1`: the inhibition in test [1] was determined as 1.39%; in test [2] it was 1.5%; in test [3] it was 2.2%.

With `COc1ccc(Cc2cnc3nc(N)nc(N)c3c2C)cc1`, the figures for the inhibition in test [1], in test [2] and in test [3] were 39.5%, 49.3% and 41.3%, respectively.

With `OCCCCCCNc1ccnc2[nH]c3ccc(I)cc3c12`, the inhibition in test [1] stood at 8.64%; in test [2], 6.33%; in test [3], 3.14%.

In the case of `NC(=O)c1ccc(NCC(=O)Nc2cccc(-c3cccc(-c4nc5cc(F)ccc5[nH]4)c3)c2)cc1`, the inhibition in test [1] was -0.29%; in test [2], 1.39%; in test [3], -1.25%.

With `Cc1cccc2nc(-c3cccc(-c4cccc(CNCc5cnn(-c6ccccc6)n5)c4)c3)[nH]c12`, the inhibition in test [1] was found to be 0.8%; in test [2], 1.43%; in test [3], 2.51%.

Turning to `COc1ccc(NC(=O)NC2CCN(CCCCCNC(=O)/C=C/c3ccc(Cl)c(Cl)c3)CC2)cc1`, the inhibition in test [1] is -1.04%; in test [2] it was -0.81%; in test [3] it was -2.52%.

On to `CC(C)(C)c1ccc(CN2CCC(NC(=O)c3ccc(-c4ccccc4F)s3)CC2)cc1`, for which the inhibition was 0.69% in test [1], -2.65% in test [2] and -2.5% in test [3].

Turning to `CCN(CC)/C(=N/C(=N)Nc1ccc(Cl)c(Cl)c1)NCCCCCCN/C(=N\C(=N)Nc1ccc(Cl)c(Cl)c1)N(CC)CC`, the values for the inhibition in test [1], in test [2] and in test [3] were 1.15%, -1.65% and -1.49%, respectively.

As for `COc1cccc(Cc2c(C)nc3nc(N)nc(N)c3c2C)c1`, the inhibition in test [1] was -0.08%; in test [2], 1.04%; in test [3] it was -0.24%.

In the case of `CCN(CCN(C)C)Cc1ccc(-c2ccc(NS(=O)(=O)c3cccc(Cl)c3)cc2)cc1`, the figures for the inhibition in test [1], in test [2] and in test [3] were 7.37%, 0.64% and -1.5%, respectively.

Regarding `CCN(CC)CCNC(=O)c1ccc(NC(=O)c2ccc(-c3cc(NC(=O)CC4CCCC4)ccc3C)cc2)cc1`, the inhibition is 2.1% in test [1], 1.64% in test [2] and 2.4% in test [3].

On to `CCc1cn2c3c(cc(C(=O)N[C@@H](Cc4ccccc4)[C@H](O)CNC4CC4)cc13)N(CC)S(=O)(=O)CC2`, for which the inhibition was -0.74% in test [1], -0.31% in test [2] and 0.02% in test [3].
